The subject of this assay is E. coli TESEC Mtb Alr. Kind of assay: growth (OD600 after 10 h); higher = more growth (less inhibition). The settings on record: compound 0.1 mM. How it is done: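 TESEC Mtb Alr E. coli, or the Alr+ wild-type control, in 384-well plates with Prestwick library compounds at 0.1 mM and 1% DMSO, across arabinose induction levels of 1E3 to 1E7 nM. Growth is read as OD600 after 10 h at 37 °C in triplicate biological replicates.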

Where [1] appears, read: arabinose 1000 nM, raw OD600 reference: median of DMSO wells 0.294, cell-free background 0.041.
The mark [2] stands for this setting: arabinose 10000 nM, raw OD600 reference: median of DMSO wells 0.264, cell-free background 0.041.
Setting [3] is: arabinose 100000 nM, raw OD600 reference: median of DMSO wells 0.201, cell-free background 0.041.
The mark [4] stands for this setting: arabinose 1000000 nM, raw OD600 reference: median of DMSO wells 0.193, cell-free background 0.041.
Setting [5] is: arabinose 10000000 nM, raw OD600 reference: median of DMSO wells 0.146, cell-free background 0.041.

The structures appear in SMILES notation. Counter-ions that a name gives are not always drawn. ± gives the standard deviation of the averaged measurements.

`CC1(C)O[C@@H]2C[C@H]3[C@@H]4CCC5=CC(=O)CC[C@]5(C)[C@@]4(F)[C@@H](O)C[C@]3(C)[C@]2(C(=O)CCl)O1` [Halcinonide] came in with a growth under setting [1] of 0.283 ± 0.011; a growth under setting [2] of 0.2593 ± 0.0019; a growth under setting [3] of 0.181 ± 0.027; a growth under setting [4] of 0.123 ± 0.0028; a growth under setting [5] of 0.152 ± 0.014.

Consider `Nc1ccc(S(=O)(=O)Nc2ccc(Cl)nn2)cc1` [Sulfachloropyridazine], for which the growth under setting [1] was 0.285 ± 0.029; the growth under setting [2] is 0.174 ± 0.0032; the growth under setting [3] amounted to 0.231 ± 0.022; the growth under setting [4] was found to be 0.0969 ± 0.0044; the growth under setting [5] is 0.165 ± 0.0072.

`CN1CC2c3ccccc3Oc3ccc(Cl)cc3C2C1` (stereo not given) [Asenapine maleate] came in with a growth under setting [1] of 0.159 ± 0.012; a growth under setting [2] of 0.225 ± 0.0073; a growth under setting [3] of 0.18 ± 0.004; a growth under setting [4] of 0.123 ± 0.0024; a growth under setting [5] of 0.164 ± 0.0081.

`CCN(CCCc1ccccc1)CCCc1ccccc1` [Alverine citrate salt] displayed a growth under setting [1] of 0.221 ± 0.013; a growth under setting [2] of 0.286 ± 0.0067; a growth under setting [3] of 0.177 ± 0.0094; a growth under setting [4] of 0.1472 ± 0.00053; a growth under setting [5] of 0.156 ± 0.011.

Consider `CC[N+](C)(CC)CCOC(=O)C1c2ccccc2Oc2ccccc21` [Methantheline bromide], for which the growth by setting is: under setting [1], 0.269 ± 0.011; under setting [2], 0.287 ± 0.0031; under setting [3], 0.18 ± 0.015; under setting [4], 0.193 ± 0.025; under setting [5], 0.135 ± 0.007.

On to `CC(=O)Nc1ccc(O)cc1` [Acetaminophen], for which the growth by setting is: under setting [1], 0.315 ± 0.0071; under setting [2], 0.277 ± 0.0034; under setting [3], 0.202 ± 0.0068; under setting [4], 0.188 ± 0.0053; under setting [5], 0.162 ± 0.0048.

Regarding `Cc1c(OCC(F)(F)F)ccnc1C[S+]([O-])c1nc2ccccc2[nH]1` (stereo not given) [Lansoprazole], the growth is, setting by setting: under setting [1], 0.164 ± 0.0045; under setting [2], 0.242 ± 0.01; under setting [3], 0.132 ± 0.0025; under setting [4], 0.094 ± 0.0041; under setting [5], 0.14 ± 0.0041.

For `Cn1nnc2c(C(N)=O)ncn2c1=O` [Temozolomide], the growth is 0.289 ± 0.0045 under setting [1]; 0.248 ± 0.0082 under setting [2]; 0.208 ± 0.018 under setting [3]; 0.163 ± 0.0073 under setting [4]; 0.134 ± 0.0048 under setting [5].

(Values after the supplement of paper PMC9262897, “Low-cost anti-mycobacterial drug discovery using engineered E. coli” (Nature Communications, 2022).)
